# Measurements from paper PMC5540273 (PLoS ONE, 2017).
# Legend:
# Settings in all cases: concentration: 1 μM, replicates: in singlicate; n = 1
# PKAC-beta = tested on: T1, PKAC-beta
# T1 construct: gene PRKACB
# PKMYT1 = tested on: PKMYT1
# PKN1 = tested on: PKN1
# PKN2 = tested on: PKN2
# PLK1 = tested on: PLK1
# PLK2 = tested on: PLK2
# PLK3 = tested on: PLK3
# PLK4 = tested on: PLK4
# PRKCD = tested on: PRKCD
# PRKCE = tested on: PRKCE
# 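Note: KINOMEscan kinase panel screen.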
Structure (SMILES),%Inh (PKAC-beta) [%],%Inh (PKMYT1) [%],%Inh (PKN1) [%],%Inh (PKN2) [%],%Inh (PLK1) [%],%Inh (PLK2) [%],%Inh (PLK3) [%],%Inh (PLK4) [%],%Inh (PRKCD) [%],%Inh (PRKCE) [%]
CC(C)c1cc(-c2ccc3c(N)n[nH]c3c2)nc(N)n1 [GSK2250882],0,14,0,0,0,0,0,0,0,5
O=C(Nc1n[nH]c2cc(-c3ccsc3)ccc12)C1CC1 [SB-732932],18,9,56,4,2,24,0,0,0,0
COc1ccc(CSc2nnc(-c3ccc4nccn4c3)o2)cc1C(F)(F)F,26,28,3,33,0,42,16,11,20,21
COc1cccc(NC(=O)Nc2ccc(C)c(-c3ccc(C(=O)Nc4ccncc4)cc3)c2)c1 [GSK1398474],0,0,0,14,0,0,0,6,15,0
